HT1080-NT tox – qHTS for induction of synthetic lethality in tumor cells producing 2HG: qHTS for the HT-1080-NT fibrosarcoma cell line | Potency, µM (doses to about 46.1 µM), for the others: at the top dose activity, negative = less viability, actives largely listed as cytotoxic | 360,000 tested, 1.6% active | HT-1080-NT fibrosarcoma viability, CellTiter-Glo ATP luminescence, 48 h;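 note: NT is the 2HG producing partner of a matched IDH1 knockdown line; 0% = DMSO-treated cells and -100% = media-only wells without cells; nearly all actives have a fitted effect of over 55% in size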
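Viability by CellTiter-Glo luminescence after 48 h compound exposure at 37C of HT-1080-NT cells (750/well, RPMI, 5% FBS). % activity scaled between DMSO wells and medium-only wells, then curve-fitted and categorized by curve class.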
TGFb SMAD3 inh – qHTS for Inhibitors of TGF-b; HepG2 CAGA-GFP TGF-b/SMAD3 reporter, GFP fluorescence, 18 h; TGF-beta stimulated, 500 pg/mL final; Potency, µM (titrated, usually from 46.1 µM), for inactives: top-dose activity, negative = inhibition, hits mostly inhibitors; 410,000 tested, 1.2% active; note: % is set by controls: 0 for no effect and ±100 for the full control effect; nearly all actives have a fitted effect of over 65% in size
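Using HEPG2 CAGA-GFP reporter cells at 1000 cells/well, we pinned test compounds, stimulated with recombinant TGF-beta (500 pg/mL final) and measured total well GFP after 18 h.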
HepG2 viability – qHTS for Inhibitors of TGF-b: Cytotox Counterscreen. Potency, µM (titrated, usually from 46.1 µM), inactives show top-dose activity change, negative = cytotoxicity, usual class: cytotoxic. HepG2 CAGA-GFP viability, ATP luminescence, 18 h. 410,000 tested, 0.76% active
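HepG2 CAGA-GFP cells (1000/well, DMEM with 1% FBS) received compound, then TGF-beta at 500 pg/mL final, and were incubated 18 hours at 37 degrees C. Viability was read by CellTiter-Glo luminescence. Media-only wells were set as complete cell-killing and DMSO as no toxicity.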
TDP1 cell CPT – qHTS for Inhibitors of human tyrosyl-DNA phosphodiesterase 1 (TDP1): qHTS in cells in presence of CPT; chicken DT40 Tdp1-/-;hTDP1 cells + 20 nM CPT, ATP luminescence, 48 h; Potency, µM (titrated, usually from 46.2 µM), inactives show at the highest dose activity change, negative = growth inhibition, hits mostly inhibitors; 420,000 tested, 12% active; note: % is set by controls: 0 for no effect and ±100 for the full control effect; nearly all actives have a fitted effect of over 55% in size
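Chicken DT40 Tdp1-/- cells complemented with human TDP1, 400 cells/well, exposed to compounds plus 20 nM camptothecin for at least 48 h at 37 C; viability read as ATP content by CellTiter-Glo luminescence.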
HT1080 IDH1KD tx – qHTS for induction of synthetic lethality in tumor cells producing 2HG: qHTS for the HT-1080-IDH1KD cell line; HT-1080 IDH1 knockdown viability, ATP luminescence, 48 h; Potency, µM (series often up to 46.1 µM), for the others: at the top dose activity, negative = toxicity, most hits filed as cytotoxic; 360,000 tested, 2% active; AID 686971, 2013;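 note: 0% = DMSO wells and -100% = cell-free medium wells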
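Assay cells: HT-1080 with IDH1 knockdown, 750 per well, RPMI/5% FBS. Exposure: 48 h at 37 °C following 2 h pre-incubation. Read: CellTiter-Glo luminescence; fitted concentration-response, curve class assigned.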
DT40 TDP1 no CPT – qHTS for Inhibitors of human tyrosyl-DNA phosphodiesterase 1 (TDP1): qHTS in cells in absence of CPT | DT40 Tdp1-/- hTDP1 cells, no CPT, ATP luminescence, 48 h | Potency, µM (doses to about 46.2 µM), inactives show top-dose activity change, negative = growth inhibition, hits mostly inhibitors | 420,000 tested, 15% active; note: % is set by controls: 0 for no effect and ±100 for the full control effect; nearly all actives have a fitted effect of over 55% in size
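Readout: luminescence from CellTiter-Glo after 30 min in the dark at RT. Cells: DT40 Tdp1-/- with stable hTDP1, 400/well. Exposure: compounds alone, ≥48 hr, 37 °C.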
Starred values were filed as active, the others as inactive; ? = inconclusive; nt = no result given. A selection: hits, their analogues and other compounds. The true share with any hit is near 17%. Calls come from the whole dose curve; as a rule, active = well fitted curve in the direction sought with a large enough effect; inconclusive = small, poorly fitted or top-dose-only effect, or another doubt; inactive = no such curve, though single readings can be large; an effect the other way counts as inactive or inconclusive. Potency is the fitted concentration of half-maximal effect.

SMILES	HT1080-NT tox	TGFb SMAD3 inh	HepG2 viability	TDP1 cell CPT	HT1080 IDH1KD tx	DT40 TDP1 no CPT
O=C(Cc1cccs1)Nc1c(C(=O)Nc2ccc(F)cc2)oc2ccccc12	nt	-8%	2%	-25%	nt	-21%
COc1ccc(N(C(=O)c2ccc(C(C)(C)C)cc2)S(=O)(=O)c2ccc(Cl)cc2)cc1	nt	-26%	-19%	?	nt	21µM*
CCOc1ccc2c(c1)C(C)=CC(C)(C)N2S(=O)(=O)c1ccc(F)cc1	?	?	-30%	?	?	?
COc1cc2c(NC3CCN(C)CC3)nc(N3CCCN(C)CC3)nc2cc1OCCCN1CCCCC1	nt	?	8%	18µM*	nt	10µM*
CCOC(=O)Cc1cn2c(=O)cc(CSCC(=O)Nc3ccc(C)c(C)c3)nc2s1	-6%	-2%	4%	18µM*	11%	?
O=C(c1oc2ccccc2c1CSCc1ccccc1)N1CCN(c2ncccn2)CC1	10%	16µM*	-42%	?	-8%	?
O=C1C2C(c3ccccc3)CC=CC2C(c2ccc(C(F)(F)F)cc2)N1Cc1ccccc1 (stereo unspecified)	nt	13µM*	-57%	nt	nt	nt
c1ccc(-c2nc(NC3CCCC3)c3ccccc3n2)cc1	-28%	?	-18%	?	-13%	-26%
Nc1nc(=O)n(C2CC(O)C(CO)O2)cc1F (stereo unspecified)	-20%	1%	3%	?	5.2µM*	?
C[C@]12CC[C@@H]3c4ccc(O)cc4CC[C@H]3[C@@H]1CC[C@@H]2O	?	-8%	-1%	?	?	23µM*
COc1ccc(Nc2ncc(C(=O)N3CCN(c4ccc(OC)cc4)CC3)c3ccccc23)cc1	nt	0%	-39%	23µM*	nt	16µM*
CCOc1ccc(/C=C/c2nc(C#N)c(N3CCC(C)CC3)o2)cc1	nt	?	-39%	10µM*	nt	13µM*
CCOC(=O)C1CCCN(Cc2nc(N)nc(Nc3ccc(OC)cc3)n2)C1 (stereo unspecified)	-12%	-17%	-39%	29µM*	-3%	?
COc1ccc(N2CCN(Cc3nc(N)nc(Nc4ccc(C)c(Cl)c4)n3)CC2)cc1	?	-20%	-36%	9.2µM*	?	16µM*
CC(C)CN1C(=O)NC2(CCCc3ccccc32)C1=O (stereo unspecified)	0%	-4%	-2%	-1%	12%	17%
CCc1cc(CNC(=O)CC2C(=O)NCCN2Cc2c(F)cccc2Cl)on1 (stereo unspecified)	6%	2%	6%	4%	15%	-2%
CC1(C)Cc2cccc(OCC(=O)Nc3ccccc3F)c2O1	15%	?	-47%	?	-2%	?
COc1ccc(CN2CCN(C(=O)c3cc(-c4cccnc4)nc4ccc(Cl)cc34)CC2)c(OC)c1OC	-24%	?	-33%	?	-2%	21µM*
COc1ccc(CCNC(=O)c2cc(S(=O)(=O)N3CCOCC3)ccc2N2CCCC2)cc1OC	4%	14%	22%	2%	9%	-27%
CCCNC(=O)C[C@H]1CC[C@@H]2[C@H](COC[C@@H](O)CN2C(=O)c2ccccn2)O1	16%	nt	nt	1%	16%	16%
COc1cc(OC)c(N(C)C(=O)c2cc3c(s2)-c2ccccc2S(=O)(=O)C3)cc1Cl	0%	-12%	-8%	?	4%	?

High-throughput results: PubChem, National Center for Advancing Translational Sciences (NCATS)
